The source of these data is PubChem BioAssay (Tox21).

Each structure is given as a SMILES string. Values joined by “and” are separate entries in the source; they are usually repeats but may differ in a detail not shown here. Equal entries are not always repeated. Inconclusive results are not listed. Active and inactive are the calls of the source. Unless noted, calls come from the whole dose curve; as a rule, active = well fitted curve in the direction sought with a large enough effect in the repeat runs; inconclusive = weak or mixed curves; inactive = no such curve, though single readings can be large; an effect the other way counts as inactive or inconclusive.

The nature of assay [1]: qHTS assay to identify small molecule antagonists of the constitutive androstane receptor (CAR) signaling pathway - cell viability counter screen (AID 1224837). Note: nearly all actives have a fitted effect of over 45% in size. Note: potency is the fitted concentration of half-maximal effect. The method, boiled down: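 Fluorescence from CellTiter-Fluor served as the viability signal. Human hepatoma HepG2 cells stably bearing hCAR and CYP2B6-2.2kb received compound plus CITCO (50 nM final) for 23 hr.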

For assay [2], the target named is Nuclear receptor subfamily 1 group I member 3 (Homo sapiens) (UniProt Q14994). In words: qHTS assay to identify small molecule antagonists of the constitutive androstane receptor (CAR) signaling pathway (AID 1224838).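 Note: HepG2 cells stably expressing hCAR with CYP2B6 luciferase reporter stimulated by CITCO; nearly all actives have a fitted effect of over 40% in size.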 Note: potency is the fitted concentration of half-maximal effect. The method, boiled down:
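Quantitative HTS in double-stable HepG2-CYP2B6-hCAR cells. After 4 h plating, cells get compound (15 concentrations) and CITCO at 50 nM final, incubate 24 h at 37 C, then ONE-Glo luminescence is read.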

Assay [3] has the same target. In words: qHTS assay to identify small molecule agonists of the constitutive androstane receptor (CAR) signaling pathway (AID 1224839). Note: nearly all actives have a fitted effect of over 15% in size. Note: potency is the fitted concentration of half-maximal effect. The method, boiled down: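 A 15-concentration quantitative screen uses HepG2 cells co-transfected stably with human CAR and CYP2B6-2.2kb reporter. Treatment lasts 24 h with 0.75 uM PK11195 final present; ONE-Glo luminescence is the signal.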

A short description of assay [4]: qHTS assay to identify small molecule antagonists of the estrogen related receptor signaling pathway with the pleiotropic PPARgamma coactivator (PGC) from Tox21 10K library - cell viability counter screen (AID 1224840; active = well fitted cell-killing curve with a large enough effect in the repeat runs, not every such curve was filed as active; note: nearly all actives have a fitted effect of over 40% in size; note: potency is the fitted concentration of half-maximal effect). The method, boiled down:
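Compounds in DMSO, alongside positive and negative controls, were pinned onto PGC/ERR cells (2,000 per well). Exposure lasted 17.5 hours at 37 C, followed by a 30-minute CellTiter-Fluor incubation and fluorescence reading.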

A short description of assay [5]: qHTS assay to identify small molecule agonists of the constitutive androstane receptor (CAR) signaling pathway - cell viability counter screen (AID 1224836). Note: nearly all actives have a fitted effect of over 45% in size. Note: potency is the fitted concentration of half-maximal effect. Put shortly:
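Counter screen multiplexed with the CAR reporter readout: HepG2 cells co-transfected with hCAR and the CYP2B6-2.2kb construct receive a 15-concentration compound series and 0.75 uM PK11195 (final), then CellTiter-Fluor fluorescence is read after 23 h.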

A short description of assay [6]: qHTS assay to identify small molecule antagonists of the estrogen related receptor signaling pathway with the pleiotropic PPARgamma coactivator (PGC) from Tox21 10K library (AID 1224841; call rule not given here; note: actives are mostly falling curves and most rising ones were filed inactive; nearly all actives have a fitted effect of over 50% in size; note: potency is the fitted concentration of half-maximal effect). The method, boiled down: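 Compound exposure ran 18 hours at 37 C in PGC/ERR cells (2,000/well) that had first rested 6 hours in a 37 C/5% CO2 incubator. Luciferase activity was then detected with One-Glo after a 30-minute room-temperature step.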

Assay [7] can be described thus: qHTS assay to identify small molecule agonists of the estrogen related receptor signaling pathway with the pleiotropic PPARgamma coactivator (PGC) from Tox21 10K library (AID 1224842). Note: nearly all actives have a fitted effect of over 15% in size. The method, boiled down:
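Luminescence from One-Glo (30 min, room temperature) measured after PGC/ERR cells had 18 h at 37 C with pinned compound (23 nL in DMSO). Cells had been seeded at 2,000 per well and pre-incubated 6 h.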

Assay [8] has as its target Luciferin 4-monooxygenase (Photinus pyralis) (UniProt P08659). In words: qHTS assay to identify small molecule inhibitors of firefly luciferase (AID 1224835). Note: nearly all actives have a fitted effect of over 25% in size. Note: potency is the fitted concentration of half-maximal effect. Put shortly: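 Inhibition of purified Photinus luciferase is measured by luminescence. Substrate levels (D-luciferin, ATP) sit at their KM values. Each compound is tested in a concentration series.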

Sequence of Nuclear receptor subfamily 1 group I member 3 (Homo sapiens) (Q14994 whole entry, looked up): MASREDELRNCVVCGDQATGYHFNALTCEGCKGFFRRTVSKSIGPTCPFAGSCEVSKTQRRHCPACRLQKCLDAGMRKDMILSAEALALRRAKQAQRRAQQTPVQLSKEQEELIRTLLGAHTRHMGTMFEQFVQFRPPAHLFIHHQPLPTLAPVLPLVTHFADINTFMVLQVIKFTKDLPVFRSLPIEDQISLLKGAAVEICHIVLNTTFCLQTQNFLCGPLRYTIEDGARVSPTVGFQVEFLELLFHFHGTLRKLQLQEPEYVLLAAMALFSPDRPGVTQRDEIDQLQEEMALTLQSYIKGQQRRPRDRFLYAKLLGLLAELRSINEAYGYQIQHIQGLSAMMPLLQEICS
Sequence of Luciferin 4-monooxygenase (Photinus pyralis) (P08659 whole entry, looked up): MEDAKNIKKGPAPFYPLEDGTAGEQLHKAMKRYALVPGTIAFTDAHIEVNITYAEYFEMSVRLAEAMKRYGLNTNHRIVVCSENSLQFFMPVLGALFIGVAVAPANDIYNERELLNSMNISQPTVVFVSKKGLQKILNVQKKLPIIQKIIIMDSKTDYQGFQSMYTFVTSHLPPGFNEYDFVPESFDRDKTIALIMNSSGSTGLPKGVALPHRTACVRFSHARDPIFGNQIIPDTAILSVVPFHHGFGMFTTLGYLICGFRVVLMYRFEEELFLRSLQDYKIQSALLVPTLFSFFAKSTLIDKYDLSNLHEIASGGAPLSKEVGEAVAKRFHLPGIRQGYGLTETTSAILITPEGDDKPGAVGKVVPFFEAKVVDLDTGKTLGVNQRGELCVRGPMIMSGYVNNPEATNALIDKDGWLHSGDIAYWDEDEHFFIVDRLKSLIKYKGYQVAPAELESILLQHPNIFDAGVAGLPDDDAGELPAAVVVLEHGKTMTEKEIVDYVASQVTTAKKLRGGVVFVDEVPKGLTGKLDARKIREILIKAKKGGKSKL

As for `O=S(=O)(Cl)c1ccccc1`, the Potency result in assay [1], in assay [2], in assay [3] and in assay [4] was “inactive” each time.
On to `Oc1ccc(Cl)c(Cl)c1Cl`, for which the Potency entry in assay [5], in assay [1], in assay [2] and in assay [3] was “inactive” throughout.
Take `CC(C)(C)c1cc([N+](=O)[O-])cc([N+](=O)[O-])c1O`: the figures for the Potency in assay [1], in assay [2] and in assay [4] were 15.3 µM (active), 17.2 µM (active) and 15.3 µM (active), respectively. The Potency result in assay [3] is “inactive”.
With `CC(C)N(CCC(C(N)=O)(c1ccccc1)c1ccccn1)C(C)C` (stereo not drawn), the Potency entry in assay [5], in assay [1], in assay [2], in assay [3] and in assay [4] was “inactive” in each case.
Turning to `O=C(NCc1cccnc1)Nc1ccc([N+](=O)[O-])cc1`, the Potency result in assay [5], in assay [1] and in assay [2] was “inactive” in each case.
With `Cc1ccccc1C(=O)Nc1cccc(OC(C)C)c1`, the Potency entry in assay [5], in assay [1], in assay [2] and in assay [4] was “inactive” in each case.
As for `O=C(NC(=O)c1c(F)cccc1F)Nc1ccc(OC(F)(F)C(F)OC(F)(F)F)c(Cl)c1` (stereo not drawn), the Potency result in assay [1], in assay [4], in assay [6] and in assay [7] was “inactive” in each case.
As for `ClCc1cccc(Cl)c1`, the Potency entry in assay [8], in assay [1], in assay [4], in assay [6] and in assay [7] was “inactive” each time.
For the molecule `Cc1ccccc1CCl`, the Potency entry in assay [8], in assay [1], in assay [2], in assay [3], in assay [4] and in assay [6] was “inactive” throughout. The Potency result in assay [7] is “inactive”.
For the molecule `O=[N+]([O-])C(Br)(CO)CO`, the Potency result in assay [5], in assay [3] and in assay [6] was “inactive” in each case.
As to `O=C1C(=O)c2cccc3cccc1c23`, the Potency entry in assay [5], in assay [1], in assay [2] and in assay [4] was “inactive” in each case. Also, in assay [3], the Potency was 61.1 µM (active).
As for `C(=NC1CCCCC1)=NC1CCCCC1`, the Potency result in assay [8], in assay [3] and in assay [7] was “inactive” in each case. The Potency was 10.9 µM (active) and 21.7 µM (active) in assay [2]; 38.8 µM (active) in assay [4]; 13.7 µM (active) in assay [6].
For the molecule `O=C(Nc1ccccc1)Nc1cnns1`, the Potency entry in assay [2], in assay [4], in assay [6] and in assay [7] was “inactive” each time.
In the case of `CCBr`, the Potency result in assay [8], in assay [1], in assay [2], in assay [3], in assay [4] and in assay [6] was “inactive” throughout. Moreover, the Potency result in assay [7] was “inactive”.
As for `O=C(OC1CCCCC1)c1ccccc1C(=O)OC1CCCCC1`, the Potency result in assay [5], in assay [1], in assay [2] and in assay [4] was “inactive” in each case.
For `CCOP(=O)(OCC)O/C(=C/Cl)c1ccc(Cl)cc1Cl`, the Potency entry in assay [8], in assay [2] and in assay [7] was “inactive” throughout. For the same molecule, the Potency was 27.3 µM (active) in assay [3] and 2.73 µM (active) in assay [6].
Consider `O=[N+]([O-])c1ccc(F)c([N+](=O)[O-])c1`, for which the Potency in assay [5] is 34.7 µM (active); in assay [1] it was 34.7 µM (active); in assay [4], 55 µM (active); in assay [6], 49 µM (active). The Potency result in assay [2], in assay [3] and in assay [7] was “inactive” in each case.
Take `N#Cc1ccc(Cl)cc1`: the Potency entry in assay [8], in assay [1], in assay [2], in assay [3], in assay [4] and in assay [6] was “inactive” each time. Besides, in assay [7], the Potency entry was “inactive”.
Take `CCCCC(O)(Cn1cncn1)c1ccc(Cl)cc1Cl` (stereo not drawn): the Potency was 61.1 µM (active) in assay [1], 54.4 µM (active) in assay [4] and 48.5 µM (active) in assay [6]. Besides, the Potency result in assay [2] and in assay [7] was “inactive” in each case.
Take `Clc1ccc(C2(Cn3cncn3)CC(Br)CO2)c(Cl)c1` (stereo not drawn): the Potency entry in assay [8], in assay [2] and in assay [7] was “inactive” each time. The Potency is 60.8 µM (active) in assay [3] and 24.2 µM (active) in assay [6].
With `N#Cc1cc(I)c(O)c(I)c1`, the Potency in assay [2] is 61.1 µM (active); in assay [6] it was 30.6 µM (active). In addition, the Potency result in assay [3] and in assay [7] was “inactive” in each case.
Take `Nc1ccc(N=Nc2ccc(-c3ccc(N=Nc4c(S(=O)(=O)O)cc5cc(S(=O)(=O)O)c(N=Nc6ccccc6)c(O)c5c4N)cc3)cc2)c(N)c1`: the Potency in assay [8] was 20.4 µM (active); in assay [4], 35.1 µM (active). Further, the Potency result in assay [2] was “inactive”.
For the molecule `CCCN(CCC)c1c([N+](=O)[O-])cc(S(C)(=O)=O)cc1[N+](=O)[O-]`, the Potency result in assay [5], in assay [1] and in assay [7] was “inactive” throughout.
For the molecule `CCCC(=O)Cl`, the Potency result in assay [1] and in assay [4] was “inactive” each time.
As to `CO/C=C(/C(=O)OC)c1ccccc1COc1cccc(C(F)(F)F)n1`, the Potency result in assay [2] and in assay [7] was “inactive” throughout. Further, the Potency in assay [3] is 3.85 µM (active).
As to `CCc1ccc(C(=O)NN(C(=O)c2cc(C)cc(C)c2)C(C)(C)C)cc1`, the Potency entry in assay [8], in assay [2], in assay [4] and in assay [7] was “inactive” throughout. Moreover, the Potency in assay [6] is 30.6 µM (active).
As for `C=CC(=O)OC`, the Potency result in assay [5], in assay [1], in assay [2], in assay [3] and in assay [4] was “inactive” in each case.
As to `CC[C@H]1C[C@H]2[C@@H]3CCC4=CC(=O)CC[C@@H]4[C@H]3CC[C@]2(C)[C@H]1O`, the Potency entry in assay [5], in assay [1], in assay [2], in assay [3] and in assay [7] was “inactive” throughout.
